Assay results reported in PubChem BioAssay AID927 (National Center for Advancing Translational Sciences (NCATS), 2007).
Screen size: about 60,000 compounds; about 65 (0.1%) were called active. Calls follow the shape of the dose curve; as a rule, active = well fitted inhibition curve with a large enough effect; inconclusive = small, poorly fitted or top-dose-only effect; inactive = no such curve, though single readings can be large or run the other way. The sample as a whole holds a higher share of actives than the screen did.

target: Ubiquitin carboxyl-terminal hydrolase 2 (Homo sapiens) (UniProt O75604); experiment: qHTS Assay for Inhibitors of Ubiquitin-specific Protease USP2a; conditions: USP2a enzymatic assay; Potency: qHTS inhibition; series mostly up to 38.3 µM; also: nearly all actives have a fitted effect of over 60% in size
Text: NIH Molecular Libraries Screening Centers Network [MLSCN]
NIH Chemical Genomics Center [NCGC]
PI Name: Nicholson, Ben. Progenra Inc, Malvern, PA
Homeostasis of cellular proteins is maintained through a combination of synthesis and degradation. The pathway that accounts for the majority of protein degradation is the ubiquitin-proteasomal pathway. Ubiquitin (Ub) is highly conserved in all cells and the generation of a multi-Ub chain typically targets proteins for degradation by the proteasome. However, ubiquitination is highly reversible and dynamic. Deubiquitination, the reverse process, is catalyzed through the action of enzymes referred to as isopeptidases or deubiquitinating enzymes (DUBs). This group of enzymes is collectively responsible for maintaining adequate pools of free ubiquitin and regulating the ubiquitination status of cellular proteins. The class of DUBs referred to as the ubiquitin-specific proteases (USP) family functions endoproteolytically to cleave Ub chains from a wide range of protein substrates. USP2a deubiquitinates fatty acid synthase (FASN) which has recently been identified as an emerging oncology target. To identify inhibitors of USP2a a cell-free assay was employed.
The reporter enzyme chosen is phospholipase A2 (PLA2), which has an absolute requirement for a free amino terminus. Thus, fusion of a UBL to the N-terminus of PLA2 inactivates PLA2. When the UBL-PLA2 reporter enzyme is cleaved by USP2, the activated reporter can subsequently act on its substrate, which is the commercially available NBD C6-HPC (Invitrogen). Thus, this coupled assay gives a fluorescent read-out, which is generated through the cleavage of the PLA2 reporter enzyme. The assay, developed by Progenra, Inc. uses Ub-PLA2 and USP2a at near equal and low (nM) amounts and has been licensed for sale by LifeSensors, Inc. as the Ub-IsoPro1 kit.
NCGC Assay Protocol Summary:
The assay buffer, prepared fresh at the day of the assay, contains 20mM Tris-HCl pH 8.0, 2mM CaCl2, 2mM beta-Mercaptoethanol, 0.1% DMSO. 3ul of 40nM (20nM final) USP2 core, which is stored on ice, is dispensed into a medium-binding black solid Kalypsys 1,536 well plate using the Kalypsys dispenser. The assay plate is then pinned with 23nL compound with the Kalypsys pintool in columns 5-48. The controls are pinned as follows: column 1&2 two-fold dilutions of 2M NEM in duplicate; column 3 DMSO; column 4 2M NEM (final concentration 38.2mM). The assay plate is incubated at RT for 30min. Subsequently, 3uL of 40nM (20nM final) Ub-PLA2 and 40uM (20uM final) NBD C6-HPC (stored on ice and protected from light) were dispensed into the plate using the Kalypsys dispenser. Plates were read immediately (0 Hour) on an Envision (Perkin Elmer) plate reader using the following wavelengths Ex 460nm /Em 535nm. Then, the assay plates were incubated for 2.5 hours and read again on the Envision using the same settings
Data were normalized to the to AC100 inhibition (NEM). Concentration-response curves were fitted to the normalized data and the concentration-response curves were then classified based on curve quality (r2), response magnitude and degree of measured activity. The time zero reading was used to flag fluorescence artifacts.
Keywords: ubiquitination, deubiquitination, proteases, profluorescent, MLSMR, MLSCN, NIH Roadmap, qHTS, NCGC

Ubiquitin carboxyl-terminal hydrolase 2 (Homo sapiens), sequence (O75604 whole entry, looked up): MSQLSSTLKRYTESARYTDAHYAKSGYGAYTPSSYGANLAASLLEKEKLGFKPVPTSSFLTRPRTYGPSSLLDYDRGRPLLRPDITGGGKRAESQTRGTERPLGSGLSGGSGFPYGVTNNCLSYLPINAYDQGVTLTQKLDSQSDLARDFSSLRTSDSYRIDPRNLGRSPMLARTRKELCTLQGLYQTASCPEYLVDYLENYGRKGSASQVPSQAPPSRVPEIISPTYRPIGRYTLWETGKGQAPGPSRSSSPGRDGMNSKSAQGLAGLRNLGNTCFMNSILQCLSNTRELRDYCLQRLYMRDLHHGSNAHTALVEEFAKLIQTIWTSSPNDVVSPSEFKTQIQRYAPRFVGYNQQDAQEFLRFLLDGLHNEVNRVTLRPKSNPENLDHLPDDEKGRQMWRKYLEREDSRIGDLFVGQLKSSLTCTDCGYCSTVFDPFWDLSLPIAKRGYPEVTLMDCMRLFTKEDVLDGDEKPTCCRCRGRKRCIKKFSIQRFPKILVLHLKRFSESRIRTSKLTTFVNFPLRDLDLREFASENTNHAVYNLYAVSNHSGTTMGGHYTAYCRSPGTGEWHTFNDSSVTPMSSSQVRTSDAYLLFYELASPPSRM

Activity change, negative = inhibition, inactive:
CC(C)(C)c1ccc(C(=O)CSc2ncn[nH]2)cc1, N#CC1=C(N)Oc2cc(O)ccc2C1C1CCCCC1 (stereo unspecified), CCC1CCCCN1C(=O)Nc1cccc(NC(=O)N2CCCCC2CC)c1 (stereo unspecified), CC1(C)C=CC(=O)[C@]2(C)C1CC(=O)[C@]1(C)C2CC[C@@]2(C)C(c3ccoc3)OC(=O)C3OC321 (stereo partly specified), O=C(Oc1cc(OC(=O)c2ccccc2)c2c(c1)OC(c1ccc(OC(=O)c3ccccc3)c(OC(=O)c3ccccc3)c1)[C@@H](OC(=O)c1ccccc1)C2)c1ccccc1 (stereo partly specified), COc1cc(OC)c2c(c1Cl)OC1(C2=O)C(O)=CC(=O)CC1C (stereo unspecified), Cc1nnc(SCc2cc(=O)[nH]c(N3CCN(Cc4ccccc4)CC3)n2)s1, CCCCNc1nc2ccccc2nc1NS(=O)(=O)c1cccs1, O=C(c1ccc(=O)[nH]c1)N(Cc1ccco1)C1(C(=O)NC2CCCCC2)CCCCC1, O=C(CN1CCOCC1)Nc1c(-c2ccccc2)c2cc(Br)ccc2[nH]c1=O, CCCC(CCC(=O)OC)(C(=O)OCC)c1csc(N)n1 (stereo unspecified), CC1C(O)CC2C(C(=O)O)=CO[C@@H](O[C@H]3OC(CO)C(O)C(O)C3O)C21 (stereo partly specified), CCCc1[nH]nc2c1C(C1CC=CCC1)C(C#N)=C(N)O2 (stereo unspecified), CSCCC(NC(=O)c1ccc(=O)n(C)n1)c1nc2ccccc2[nH]1 (stereo unspecified), COc1ccc(C2C(C#N)=C(N)Oc3n[nH]c(C)c32)cc1CN1CCN(c2ccc(F)cc2)CC1 (stereo unspecified), C=C1C([C@@]2(C)C(OC(C)=O)CC(=O)O[C@@](C)(COC(C)=O)C2CC(=O)OC)C(OC=O)C(OC(=O)C(O)C(C)CC)[C@]2(C)C(c3ccoc3)CC(=O)C12O (stereo partly specified), CC(C)C1=CC2=CC[C@@H]3[C@](C)(CO)CCC[C@]3(C)C2CC1 (stereo partly specified), CC(=O)c1c(N2CCOCC2)nc(=S)n(-c2cc(C)ccc2C)c1C, COCCn1c(=O)c(-c2cc(F)cc(F)c2)nc2cnc(N3CCNCC3)nc21, COc1c(C(C)C)oc2cc3oc(=O)ccc3cc12, CN(C)c1cc(N)c2ccccc2n1 (tested in a mixture with another compound), CN(Cc1ccco1)c1ncncc1-c1ccoc1, CC(=O)C1C(c2cccc(Oc3ccccc3)c2)NC(=O)NC1(O)C(F)(F)F (stereo unspecified), Cc1ccc(N(C(=O)CC2NC(=O)NC2=O)C2(C(=O)NC3CCCC3)CCCCC2)cc1 (stereo unspecified), CSc1ccc(S(=O)(=O)Nc2cccc(F)c2)cc1, CC(NC(=O)Nc1ccccc1)c1ccccc1 (stereo unspecified), COC(=O)[C@H](C)NC(=O)Nc1ccc(OC(F)(F)F)cc1, O=c1c(-c2cc(F)cc(F)c2)nc2cnc(Oc3ccccc3)nc2n1C[C@H]1CCCO1, O=C(NCCCN1CCCCCC1)C1CC(=O)N(C2CCCC2)C1 (stereo unspecified), CC(Sc1nncs1)C(=O)NCc1ccc2c(c1)OCO2 (stereo unspecified), Nc1nc2[nH]c(=O)c(=O)[nH]c2c(=O)[nH]1, CC(C)c1nnc(NC(=O)C2CCCN2S(=O)(=O)c2ccc(Cl)cc2)s1 (stereo unspecified), CC1(C)Cc2ccccc2-c2nnc(-c3cccc(O)c3)n21, CCC12CN3CC(CC)(CN(C1)C31C(=O)N(C)c3ccc(C)cc31)C2=O (stereo unspecified), CC1(C)OC2CC3C4CCC5=CC(=O)CCC5(C)C4(F)C(O)CC3(C)[C@]2(C(=O)CCl)O1 (stereo partly specified), O=C1NC(c2cc3c(cc2Cl)OCO3)Oc2ccccc21 (stereo unspecified), CCC(CCC(C)C1CCC2C3CC=C4CC(O)CC[C@@]4(C)C3CC[C@@]12C)C(C)C (stereo partly specified), CCOC(=O)N1CCN(C(=O)CN(c2ccc(C)c(C)c2)S(=O)(=O)c2ccccc2)CC1, CCC1(C)Cc2c(sc3nc4n(c(=O)c23)CCCS4)CO1 (stereo unspecified), CC1(C)CC(=O)C(C=NCCC2=CCCCC2)=C(O)C1 6.05% [at 7.66 µM], CC(=O)NS(=O)(=O)c1ccccc1, Cc1ccc2nc(-c3ccc(SCC(=O)Nc4cc(C)on4)nc3)[nH]c2c1, O=S(=O)(NCc1ccc2c(c1)OCO2)c1cccc2nsnc12, COC(=O)[C@H](Cc1ccccc1)NC(=O)N1CC(C)OC(C)C1 (stereo partly specified), Cc1ccc2c(CSc3nncs3)cc(=O)oc2c1, Cc1nnc(SCC(=O)NCCOc2ccc(Cl)cc2)n1-c1ccccc1, CC(=O)OCC(=O)[C@@]1(O)CCC2C3CCC4=CC(=O)CC[C@@]4(C)[C@]3(F)C(O)C[C@]21C (stereo partly specified), Cc1nn(C)c(C)c1S(=O)(=O)N1CCc2ccccc21, O=C1C2(c3ccccc3)CN(CCCO)CC1(c1ccccc1)CN(CCCO)C2, CCOC(=O)C1C(=O)OC2(CCCC2)C1C(=O)OCC (stereo unspecified), O=C(O)C(O)[C@@](O)(Cc1ccc(O)cc1)C(=O)O (stereo partly specified), O=C(O)C1CCN1C1CCCCC1 (stereo unspecified), COC(=O)N1CCC[C@@]2(CCN(C(=O)NC(C)C)C2)C1, Cc1cc(NC(=O)CSc2nnc(-c3ccc(Cl)s3)o2)no1, CC(C)=CCC/C(C)=C/CC/C(C)=C/CC/C(C)=C/CO, COc1c2c(cc3occ(-c4ccc5c(c4)OCO5)c(=O)c13)OC(C)(C)C=C2, O/N=C1\CC2(Cc3nonc31)OCCO2, CCOC(=O)c1cc2c(n(-c3ccc(C)cc3)c1=O)CCCC2=O, CC1OC(OCC2OC(Oc3c(-c4ccc(O)c(O)c4)oc4cc(O)cc(O)c4c3=O)C(O)C(O)C2O)[C@@H](O)C(O)C1O (stereo partly specified), CC(=O)Oc1c2c(c3c(c1CC=C(C)C)O[C@@]14C(=CC5CC1C(C)(C)OC4(C/C=C(\C)C(=O)O)C5=O)C3=O)OC(C)(CCC=C(C)C)C=C2 (stereo partly specified), O=C1OC(C(O)CO)C(O)=C1O (stereo unspecified), CCOC(=O)CSc1nc2c(c(=O)n(Cc3ccccc3Cl)c(=O)n2C)n1C, O=c1c(O)c(-c2ccc(O)cc2)oc2ccccc12, CCOC(=O)Cc1csc(NC(=O)C(C)(C)C)n1, CC(=O)OCC(=O)C1CCC2C3CCC4=CC(=O)CC[C@@]4(C)C3CC[C@]12C (stereo partly specified), CS(=O)(=O)N1CCC2(CC1)CN(Cc1cc(C(F)(F)F)cc(C(F)(F)F)c1)C2
